Experimental data published in PubChem BioAssay AID868 (SRMLSC, 2007).
In all, about 190,000 compounds went through this assay and about 3,500 (1.8%) were called active. Only a selection was taken, and actives are over-represented in it overall. A number with no mark means an inactive call.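 How the source made its calls: active means inhibition above a set limit, 3 SD over mean compound inhibition (cut at about 8.4% in these data); inactive means the rest.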

Test: RAM signaling blockers in budding yeast – dse1pr::URA3 reporter, 5-FOA selection, primary screen (AID 868);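 further: 0% = DMSO-only wells with no growth and 100% = 10 µM 1-NA-PP1 full growth; inhibition rescues growth on 5-FOA so higher OD means more RAM inhibition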
Details: S. cerevisiae dse1pr::URA3 reporter, 5-FOA growth OD615, 2 d; at 50 µM; active compounds read high; analog-sensitive cbk1-as2 kinase mutant strain

Point of comparison: `COc1ccccc1CNC(=O)CCCn1c(=O)c2ccccc2n(CC(=O)NC2CCCC2)c1=O`, inhibition 1.5%. Against it:
- COc1cc(/C=C/C(=O)O)cc(S(=O)(=O)Nc2ccccc2SC)c1OC — higher, 5.01%
- COc1ccc(C(=O)OCC(=O)NCC2CCCCC2)cc1S(=O)(=O)N1CCCc2ccccc21 — higher, 2.15%
- Cc1cc(=O)[nH]c(N/N=C/c2c(C)nn(-c3ccccc3Cl)c2Cl)n1 — higher, 1.7%
- CCOc1ccc(/C=N/Nc2nncc(-c3ccccc3)n2)cc1OC — lower, -0.12%
- Cc1cc(OC(=O)c2ccccc2Cl)ccc1N1C(=O)CCC1=O — lower, -1.28%
- COc1ccc(CCNC(=O)CCn2c(=O)c3ccccc3n(CC(=O)NCC3CCCO3)c2=O)cc1OC (centres undefined) — higher, 4.36%
- CCc1nnc(NS(=O)(=O)c2ccc(NC(=S)NC(=O)c3cccs3)cc2)s1 — higher, 4.73%
- O=C(NC(=S)Nc1ccc(NC(=O)c2cccs2)cc1)c1ccc([N+](=O)[O-])cc1 — higher, 2.93%
- COc1cccc(NC(=O)NCc2ccc(F)cc2)c1 — higher, 5.02%
- Cc1c(C=O)c2ccccc2n1CC(=O)O — lower, 0%
- CSc1nc2c(c(=O)[nH]1)C(c1cccc(Cl)c1Cl)CC(=O)N2 (centres undefined) — higher, 5.93%
- COc1ccc(CC(=O)NCc2nnc(SCC(=O)Nc3nccs3)n2C)cc1 — higher, 6.82%
- CCOc1ccc(CN(Cc2ccco2)S(=O)(=O)c2ccc(-n3cnnn3)c(OC)c2)cc1 — higher, 6.13%
- COc1ccc(S(=O)(=O)NCc2ccc(C(=O)N(C)Cc3ccco3)cc2)cc1 — lower, 0.12%
- Cc1ccc(S(=O)(=O)NCCc2nnc3ccc(SCc4cccnc4)nn23)cc1 — lower, 0.39%
- CCOc1ccc(NC(=O)c2ccc(CSc3nnnn3C)cc2)cc1 — higher, 2.05%
- CCOc1ccc(C(=O)Nc2cc(OC)ccc2OC)cc1 — lower, 0.11%
- CCOc1cc(NS(=O)(=O)c2ccc(OC)cc2)c(OCC)cc1NC(C)=O — higher, 3.5%
- CCOC(=O)CNc1nc(Cl)nc(Nc2ccccc2)n1 — higher, 5.04%
- CC(Sc1nnnn1C)C(=O)NC(=O)NC1CCCCC1 (centres undefined) — lower, 0.61%
- Cc1ccc(-c2cc(C(=O)N/N=C/C=C/c3ccccc3)n[nH]2)o1 — higher, 2.69%
- COc1cc(/C=C(\C#N)C(=O)Nc2ccc3ccccc3c2)c([N+](=O)[O-])cc1OC — lower, -0.51%
- COc1cc(C=O)c(Br)cc1OCC(=O)NCc1ccccc1 — higher, 3.38%
- O=C(/C=C/c1ccccc1Cl)Nc1ccc(S(=O)(=O)Nc2ncccn2)cc1 — higher, 5.65%
- O=S(=O)(Nc1ncccn1)c1ccc(NS(=O)(=O)c2cccc(Cl)c2Cl)cc1 — higher, 1.52%
- COc1cccc(NC(=O)CN(C)C(C)C(=O)Nc2ccc(C#N)cc2)c1 (centres undefined) — higher, 1.87%
- COc1cccc(NC(=S)NCc2ccco2)c1 — lower, -0.52%
- CCn1c(Cc2ccccc2)nnc1SCC(=O)Nc1ccccc1 — lower, 1.42%
- CCn1c(COc2ccc(OC)cc2)nnc1SCC(=O)Nc1cc(OC)ccc1OC — lower, 0.11%
- CCS(=O)(=O)Nc1ccc(C2=NN(C(C)=O)C(c3cccs3)C2)cc1 (centres undefined) — lower, -0.12%
- Cn1nnnc1-c1cc(Cl)cc(Cl)c1 — lower, -0.86%
- CCOc1ccc(-n2c(O)c(/C=N/Nc3nc(C)cc(C)n3)c3ccccc3c2=O)cc1 — higher, 3.13%
- COC(=O)Cc1csc(Nc2c(C)n(C)n(-c3ccccc3)c2=O)n1 — lower, 1.09%
- COCCCNC(=S)NNC(=O)C(O)(c1ccccc1)c1ccccc1 — lower, 1.35%
- COc1ccc(C(=O)CSc2nc(C)cc(C)n2)cc1[N+](=O)[O-] — higher, 4.17%
- CC1CCCN(CC(O)COCc2ccccc2)C1 (centres undefined) — higher, 3.48%
- Cc1cccc(NS(=O)(=O)c2ccc(C)c(C(N)=O)c2)c1 — lower, 0.63%
- CCc1nnc(NC(=O)CCC(=O)NCc2ccccc2OC)s1 — lower, 1.08%
- COc1ccccc1Cc1nc(-c2ccc(C)cc2)no1 — lower, 0%
- Cc1ccc(-c2noc(CN3CCN(Cc4ccccc4)CC3)n2)cc1 — higher, 1.83%
- Cc1cc(C)cc(C(=O)N(CCc2ccccc2)C2=CC3CCC(C2)N3C)c1 (centres undefined) — lower, 0.13%
- C=CCOCCN(C)C1=NS(=O)(=O)c2ccccc21 — higher, 2.38%
- C=CCn1c(SCC(=O)CC(=O)OCC)nc2cc(C(=O)N3CCC(C(N)=O)CC3)ccc2c1=O — higher, 2.99%
- O=C(NNC(=S)NCc1ccccc1)c1ccc(OC(F)F)cc1 — the same, 1.5%
- COc1cccc(CC2(CO)CCCN(CC3=Cc4cc(OC)ccc4OC3)C2)c1 (centres undefined) — lower, 0.13%
- O=C(c1nnc(-c2ccc(Cl)cc2)o1)C1CCCC1 — higher, 2.68%
- COC(=O)CSc1nc(C2CC2)nc2ccccc12 — lower, -0.4%
- CCOc1ccc2cc(C#N)c(SCC(=O)OC)nc2c1 — higher, 1.88%
- O=C(CSc1cccc[n+]1[O-])c1ccc(-c2ccccc2)cc1 — lower, 0.55%
- CCCCc1nc(NCCN)c(C#N)c2c1CSC(C)(C)C2 — lower, 1.35%
- CCN1CCc2c(C#N)c(NCc3ccccc3)nc(NCCO)c2C1 — higher, 1.86%
- CS(=O)(=O)N1CCc2cc(C(=O)Nc3ccccc3)ccc21 — higher, 3.82%
- COc1ccc(OCC(=O)OCC(=O)Nc2ccc(S(=O)(=O)N3CCCCC3)cc2)cc1 — higher, 4.54%
- CN(CC(=O)Nc1ccc(S(=O)(=O)N2CCCC2)cc1)Cc1ccc(Cl)c(Cl)c1 — lower, -0.13%
- COc1ccc(Sc2nc(-c3ccccc3)ncc2OC)cc1 — higher, 4.55%
- O=C(CCC(=O)OCC(F)(F)C(F)F)NCc1ccccc1 — lower, -0.39%
- Cc1ccc(OC(=O)c2cc3ccccc3o2)cc1 — lower, 0.41%
- COc1ccc(C=Nc2cccc3ncccc23)cc1 — lower, 0.48%
- C=C(C)c1cccc(C(C)(C)NC(=O)NCCN(CC)CC)c1 — lower, 1.45%
- O=[N+]([O-])c1cc(S(=O)(=O)Nc2cccc(Cl)c2)ccc1N=Nc1c(O)[nH]c2ccccc12 — higher, 7.97%
- O=C(OCN1C(=O)c2ccccc2C1=O)/C(=C\c1ccco1)NC(=O)c1ccccc1 — lower, 1.22%
- CCCCOc1ccc(C(=O)NCc2ccco2)cc1 — lower, 0.66%
- COc1ccc2c(c1)CCC/C2=N\OC(=O)c1ccccc1F — lower, 0%
- Cc1ccc(S(=O)(=O)NC(C)C(=O)Nc2ccccc2C(=O)N2CCCC2)cc1 (centres undefined) — lower, 0.67%
- COc1ccc(C(=O)NNS(=O)(=O)c2ccc(C)cc2)cc1 — lower, 1.12%
- Cc1ccc(C(C[N+](=O)[O-])c2c(C)cc3ccccn23)cc1 (centres undefined) — higher, 5.1%
- CCN1CCN(C(=O)CN(C)S(=O)(=O)c2ccc3ccccc3c2)CC1 — lower, 1.12%
- N/C(=N\OC(=O)CCCC(=O)O)c1ncc(C(F)(F)F)cc1Cl — higher, 1.61%
- O=C(CCC(=O)c1cccs1)NCc1ccccc1 — higher, 1.52%
- CCCC(=O)n1nc(NCc2ccc(OC)cc2)nc1NCc1ccc(OC)cc1 — higher, 6.99%
- O=C(NCCOc1ccccc1Cl)C(=O)Nc1ccccc1 — higher, 4.17%
- NC(N)=Nc1nc2ccc(Br)cc2c(=O)[nH]1 — lower, -0.37%
- CCOCC(=O)Nc1sc2c(c1C(=O)OCC)CCCC2 — higher, 2.1%
- CCOC(=O)c1c(NC(=S)NC(=O)c2ccco2)sc2c1CCCC2 — higher, 4.55%

In the case of `CCC(C)(C)NC(=O)/C=C/c1cc(OC)c(OC)c(S(=O)(=O)N2CCc3ccccc32)c1`, the inhibition is reported as 9.06% (active).
For `O=C(NC(=S)Nc1cccc(-c2ccc(CO)o2)c1)c1cccs1`, the inhibition was 9.61% (active).
In the case of `COc1ccc(CN(Cc2ccco2)S(=O)(=O)c2ccc(S(=O)(=O)N3CCCC3)cc2)cc1`, the inhibition is reported as 9.77% (active).
With `CCOc1cc(NC(=O)c2ccccn2)c(OCC)cc1NC(=O)c1ccc(OC)cc1` the inhibition was 10.6% (active).
With `COc1ccc(NC(=O)/C(C#N)=C\c2cc(OC)c(OCc3ccc(C(=O)O)cc3)cc2Br)cc1` the inhibition was 8.75% (active).
In the case of `O=C(/C=C/c1ccc(Cl)cc1)Nc1ccc(S(=O)(=O)Nc2ncccn2)cc1`, the inhibition is reported as 8.46% (active).
In the case of `CCn1c(COc2ccccc2)nnc1SCC(=O)Nc1ccc2c(c1)OCCO2`, the inhibition is reported as 9.4% (active).
With `COC(=O)Cc1csc(/N=C/c2c(O)n(-c3cccc(C(F)(F)F)c3)c(=O)c3ccccc23)n1` the inhibition was 8.86% (active).
With `COc1ccccc1CNC(=O)CCn1c(=O)sc2ccccc21` the inhibition was 8.77% (active).
In the case of `Cc1ccc(-c2noc(CC(c3ccccc3)c3ccccc3)n2)cc1`, the inhibition is reported as 9.59% (active).
With `C/C(CCC(=O)OC[C@H]1O[C@H](C#Cc2ccccc2)C=C[C@@H]1Oc1ccc(C)cc1)=N\OC[C@@H](O)[C@H]1O[C@@H]2OC(C)(C)O[C@@H]2[C@H]1O` the inhibition was 11.1% (active).
In the case of `COC(=O)CSc1nc2c(c(C3CC=CCC3)c1C#N)CCC2` (centres undefined), the inhibition is reported as 8.53% (active).
In the case of `CCCCc1nc(NCc2ccccc2)c(C#N)c2c1CCCC2`, the inhibition is reported as 8.74% (active).
In the case of `O=C(CSCc1ccc(Br)cc1)Nc1ccc(S(=O)(=O)N2CCCCCC2)cc1`, the inhibition is reported as 19.5% (active).
With `Cc1ccc(OC(=O)c2ccccc2C(=O)OCC(F)(F)C(F)F)cc1` the inhibition was 8.9% (active).
With `COc1ccc(/C=C(\NC(=O)c2ccc(OCC(C)C)cc2)C(=O)OCc2ccco2)cc1` the inhibition was 11.7% (active).
For `Cc1ccc(S(=O)(=O)NNC(=O)Nc2cccc3ccccc23)cc1`, the inhibition was 8.69% (active).
For `O=C(c1cccs1)n1nc(NCc2ccccc2)nc1NCc1ccccc1`, the inhibition was 11.2% (active).
With `CCOC(=O)c1c(NC(=O)CCC(=O)NCc2ccco2)sc2c1CCCC2` the inhibition was 9.97% (active).
